Compound activity: PubChem, National Center for Advancing Translational Sciences (NCATS)
Hits are enriched below; roughly 3.8% of the tested compounds scored in any of these assays.
hERG WT inh – qHTS for Inhibitors of KCHN2 3.1: Wildtype qHTS; 340,000 tested, 0.37% active; AID 720551, 2013; Voltage-gated inwardly rectifying potassium channel KCNH2 (Homo sapiens), Q12809; activity change, % at 1.84 µM; U2OS, BacMam KCNH2, thallium flux FluxOr; hits give low values;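 active means maximum activity change below -70%; inconclusive means maximum activity change between -70% and -50%; inactive means maximum activity change above -50%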; further: on the % scale 0 is the no-effect control and ±100 the full control effect
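U2OS cells were transduced with wild-type KCNH2 virus (2.03 x 10^8 / mL) for 4 h at room temperature, then cultured overnight at 37 C. Thallium flux was read with FluxOr dye. Rate constants were normalized to DMSO controls.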
MBNL1-CUG inh – qHTS Assay for Inhibitors of MBNL1-poly(CUG) RNA binding. Muscleblind-like protein 1 (Homo sapiens), Q9NR56. TR-FRET MBNL1-His/biotin-(CUG)12 binding, 665/545 ratio. Potency, µM (series often up to 57.5 µM), for inactives: at the highest dose activity change, negative = inhibition, usual class: inhibitors. 280,000 tested, 0.036% active; active means well fitted inhibition curve with a large enough effect in the signal ratio, with a control signal flat, not every such curve was filed as active; inconclusive means small, poorly fitted or top-dose-only effect, or effect the other way, or a change in a side signal; inactive means no such curve, though single readings can be large or run the other way; the % refers to the signal ratio; further: potency means the concentration at half of the fitted maximal effect; on the % scale 0 is the no-effect control and ±100 the full control effect
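MBNL1-His + Biotin-(CUG)12, cpd titration 92 nM–58 uM; Tb anti-His Ab 0.055 ng/ul, SA-XL665 5 nM (final); 60 min RT; ratiometric 665/545 nm, Ex 340 nm; normalized to buffer and full-complex controls.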
CBFb-RUNX1 inh – qHTS Assay for Compounds Blocking the Interaction Between CBF-beta and RUNX1 for the Treatment of Acute Myeloid Leukemia. 230,000 tested, under 10 active. Potency, µM (series often up to 59.8 µM), without a hit: top-dose activity, negative = inhibition, actives largely listed as inhibitors. AlphaScreen CBFb-His/RUNX1-biotin binding, biochemical. Runt-related transcription factor 1 (Homo sapiens) + Core-binding factor subunit beta …; further: % of control where 0% means no effect
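Interaction loss through any mechanism counts as activity. Pre-formed complex of His-CBF-beta and biotin-RUNX1 (30 nM apiece) is incubated with compound 15 min, then with 50 ng nickel and 50 ng streptavidin beads for 90 min before AlphaScreen detection.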
VDR inh – Inhibitors of the vitamin D receptor (VDR): qHTS; VDR-SRC2-3 peptide fluorescence polarization, 2 h; Potency, µM, inactives show max response, negative = inhibition, usual class: inhibitors; 400,000 tested, 0.93% active; AID 504847, 2011; further: potency means the concentration at half of the fitted maximal effect; on the % scale 0 is the no-effect control and ±100 the full control effect
Target sequence (P11473 whole entry, looked up): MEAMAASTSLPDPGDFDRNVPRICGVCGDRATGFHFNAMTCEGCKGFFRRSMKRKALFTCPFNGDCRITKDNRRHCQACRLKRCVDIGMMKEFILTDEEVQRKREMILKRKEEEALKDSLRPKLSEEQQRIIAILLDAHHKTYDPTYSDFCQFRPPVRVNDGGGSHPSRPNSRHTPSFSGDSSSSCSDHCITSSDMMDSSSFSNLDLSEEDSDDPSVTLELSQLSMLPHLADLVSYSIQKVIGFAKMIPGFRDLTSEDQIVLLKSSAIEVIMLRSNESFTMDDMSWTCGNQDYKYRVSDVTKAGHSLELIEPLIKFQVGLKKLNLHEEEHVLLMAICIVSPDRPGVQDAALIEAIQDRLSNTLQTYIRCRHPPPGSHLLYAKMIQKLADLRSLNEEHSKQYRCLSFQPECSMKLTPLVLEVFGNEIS
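Reagent solutions, kept cold and dark, are dispensed first; compounds are then pinned in at 23 nl, plates briefly spun, and incubated 2 h at ambient temperature. Inhibition of VDR–SRC2-3 peptide binding is read by fluorescence polarization.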
PLK1 PBD inh – qHTS for Inhibitors of PLK1-PDB (polo-like kinase 1 - polo-box domain): Primary Screen. AID 720504, 2013. Serine/threonine-protein kinase PLK1 (Homo sapiens), P53350. Plk1 PBD binding of FITC phosphopeptide, fluorescence polarization. Potency, µM, inactives show max response, negative = inhibition, hits mostly inhibitors. 360,000 tested, 2.8% active; further: potency means the concentration at half of the fitted maximal effect; series mostly up to about 57 µM; on the % scale 0 is the no-effect control and ±100 the full control effect; nearly all actives have a fitted effect of over 65% in size
KCNH2 3.1 block – qHTS for Inhibitors of KCHN2 3.1: Mutant qHTS; Potassium voltage-gated channel subfamily H member 2, brain isoform KCNH2 3.1 (human); U2OS KCNH2 3.1, thallium flux FluxOr; hits give low values; activity change, % (tested at about 1.8 µM); 340,000 tested, 0.95% active;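 active means maximum activity change below -70%; inconclusive means maximum activity change from -70% to -50%; inactive means maximum activity change above -50%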;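 further: thallium influx rate constant from kinetic fluorescence after stimulation buffer; on the % scale 0 is the no-effect control and ±100 the full control effect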
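Normalized rate constant (relative to positive and negative DMSO controls) derived from a 2 min kinetic fluorescence read after stimulation; U2OS cells expressing the 3.1 isoform via virus at 1.77 x 10^8 /mL.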
* hit, by the source's call. Unless noted, the call rests on the fitted dose curve; in most records, active means well fitted curve in the direction sought with a large enough effect; inconclusive means small, poorly fitted or top-dose-only effect, or another doubt; inactive means no such curve, though single readings can be large; an effect the other way counts as inactive or inconclusive.

Results for COc1ccc(N2CCN(C(=O)c3cc(-c4ccc(F)cc4)[nH]c3C)CC2)cc1 ?
hERG WT inh: -88*; MBNL1-CUG inh: -9%; VDR inh: -13%; PLK1 PBD inh: -7%; KCNH2 3.1 block: -83*

What do the screens show for `CCCCn1c(NC(C)=O)c(C#N)c2nc3ccccc3nc21`?
hERG WT inh: 0; MBNL1-CUG inh: inconclusive; CBFb-RUNX1 inh: 0%; VDR inh: inconclusive; PLK1 PBD inh: -9%; KCNH2 3.1 block: -7

How did NC(=S)NCCC[C@H](N)C(=O)O do in these assays?
CBFb-RUNX1 inh: -7%; VDR inh: 50µM*

What do the screens show for `O=C1CSc2ccc(S(=O)(=O)N3CCN(c4ccccc4)CC3)cc2N1`?
hERG WT inh: -1; MBNL1-CUG inh: -8%; VDR inh: -5%; PLK1 PBD inh: -1%; KCNH2 3.1 block: -16

What do the screens show for `N#Cc1c(NC(=O)C2CC(c3ccccc3Cl)=NO2)sc2c1CCC2` (stereo unspecified)?
hERG WT inh: 35; MBNL1-CUG inh: 4%; CBFb-RUNX1 inh: 0%; VDR inh: 12%; PLK1 PBD inh: inconclusive; KCNH2 3.1 block: 3

How did CN(C)c1ccc(/C=N/NC(=O)c2nnn(-c3nonc3N)c2CN2CCCCCC2)cc1 do in these assays?
hERG WT inh: 7; VDR inh: -2%; PLK1 PBD inh: -30%; KCNH2 3.1 block: -38

How did CC1CCCCN1CCCOC(=O)c1ccccc1 (stereo unspecified) do in these assays?
VDR inh: 4%

Results for CC1(C)CC(=O)c2cc(-c3nc(-c4ccccc4)cs3)c(=O)[nH]c2C1 ?
VDR inh: -4%

What do the screens show for `O=C(c1cccs1)n1nc(-c2ccccc2)nc1NCc1ccco1`?
hERG WT inh: -6; MBNL1-CUG inh: 5%; CBFb-RUNX1 inh: 16%; VDR inh: 1%; PLK1 PBD inh: 27µM*; KCNH2 3.1 block: 11

What do the screens show for `CCCC(C(=O)NCC1CCCO1)N(Cc1ccco1)C(=O)CNS(=O)(=O)c1ccc(F)cc1` (stereo unspecified)?
hERG WT inh: 4; MBNL1-CUG inh: -4%; CBFb-RUNX1 inh: 6%; VDR inh: -13%; PLK1 PBD inh: 15µM*; KCNH2 3.1 block: -2

Results for Cc1cc(NC(=O)c2ccc(Cl)cc2)n(CCOC(=O)c2ccc(Cl)cc2)n1 ?
hERG WT inh: -98*; MBNL1-CUG inh: -1%; CBFb-RUNX1 inh: -9%; VDR inh: -3%; PLK1 PBD inh: -9%; KCNH2 3.1 block: 1

What do the screens show for `O=C(Nc1ccccc1F)C1CCCN(S(=O)(=O)c2ccccc2)C1` (stereo unspecified)?
hERG WT inh: 0; MBNL1-CUG inh: -10%; CBFb-RUNX1 inh: 1%; VDR inh: inconclusive; PLK1 PBD inh: 3.4µM*; KCNH2 3.1 block: -14

How did Cc1ccc(N2CC(C(=O)Nc3ccccc3C(=O)NC3CCCCC3)CC2=O)cc1 (stereo unspecified) do in these assays?
hERG WT inh: 10; MBNL1-CUG inh: 21%; CBFb-RUNX1 inh: 9%; VDR inh: -11%; PLK1 PBD inh: -2%; KCNH2 3.1 block: -10

Results for COc1ccc([C@H]2OCC3C2CO[C@@H]3c2ccc(OC)c(OC)c2)cc1OC (stereo partly specified) ?
CBFb-RUNX1 inh: 0%; VDR inh: 1%

Results for CN(Cc1ccccc1)c1ncnc2ccc(Br)cc12 ?
hERG WT inh: -10; MBNL1-CUG inh: 12%; CBFb-RUNX1 inh: 16%; VDR inh: -17%; PLK1 PBD inh: 2.7µM*; KCNH2 3.1 block: -1

What do the screens show for `Cc1nnc(SCc2nc(-c3ccc(Cl)cc3)no2)n1-c1ccc(F)cc1`?
VDR inh: 6%
